A selection: hits, their analogues and other compounds. The true share with any hit is near 6.2%.
VP16 counter: VP16 counterscreen qHTS for inhibitors of ROR gamma transcriptional activity. Drosophila S2 Gal4-VP16 UAS-luciferase, luminescence, 20 h. Potency, µM (titrated, usually from 53.6 µM), actives largely listed as inhibitors. 310,000 tested, 3.5% active;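 further: Gal4-VP16 expression switched on by copper sulfate through the metallothionein promoter; nearly all actives have a fitted effect of over 50% in size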
KinaseGlo FLuc: Counterscreen for Luciferase (Kinase-Glo TM) Inhibition; Kinase-Glo luciferase, ATP luminescence, 8 min; Potency, µM (doses to about 38.3 µM), most hits filed as inhibitors; 200,000 tested, 0.28% active; AID 1379, 2008; further: nearly all actives have a fitted effect of over 60% in size
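Compounds were added to a substrate mix at pH 7.2 (50 mM imidazole, 10 uM ATP, within the enzyme's linear range), followed by Kinase-Glo detection reagent; luminescence was measured after 8 minutes at ambient temperature.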
RORgamma inh: qHTS for inhibitors of ROR gamma transcriptional activity; Drosophila S2 Gal4-RORgamma UAS-luciferase reporter, 20 h; Potency, µM (highest dose often 53.6 µM), usual class: inhibitors; 310,000 tested, 5.4% active; further: nearly all actives have a fitted effect of over 60% in size
Target sequence (P51450 whole entry, looked up, the tested form may be a part): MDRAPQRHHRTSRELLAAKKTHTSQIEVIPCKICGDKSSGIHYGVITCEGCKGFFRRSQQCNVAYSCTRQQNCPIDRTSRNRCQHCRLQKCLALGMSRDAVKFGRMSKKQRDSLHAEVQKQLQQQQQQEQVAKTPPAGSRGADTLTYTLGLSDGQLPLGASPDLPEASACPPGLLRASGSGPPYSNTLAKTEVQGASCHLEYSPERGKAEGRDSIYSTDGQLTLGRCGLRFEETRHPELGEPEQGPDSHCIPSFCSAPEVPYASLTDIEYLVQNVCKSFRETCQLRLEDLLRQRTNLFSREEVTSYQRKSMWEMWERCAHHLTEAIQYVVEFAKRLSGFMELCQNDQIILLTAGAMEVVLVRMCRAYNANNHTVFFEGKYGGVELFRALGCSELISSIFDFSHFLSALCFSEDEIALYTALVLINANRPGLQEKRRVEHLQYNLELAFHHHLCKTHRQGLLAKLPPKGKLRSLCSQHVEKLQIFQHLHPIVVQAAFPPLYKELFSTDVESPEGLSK
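Drosophila S2 cells stably expressing Gal4-DBD/mouse RORγ fusion under metallothionein promoter plus UAS-luciferase; compound 1 h, then 700 uM CuSO4 induction for 20 h at ambient temperature; inhibition read as reduced luminescence.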
Each line names hits and unclear results; the compound was inactive in the other large screens; ! = not active in a repeat. The call rests on the fitted dose curve; in most records, active means well fitted curve in the direction sought with a large enough effect; inconclusive means small, poorly fitted or top-dose-only effect, or another doubt; inactive means no such curve, though single readings can be large; an effect the other way counts as inactive or inconclusive.

O=C(CCl)Nc1cccc(Oc2ccccc2)c1	VP16 counter inconclusive, RORgamma inh 10µM
CCn1c(CN2c3ccccc3Sc3ccccc32)n[nH]c1=S	VP16 counter inconclusive, RORgamma inh 2.8µM (no result: KinaseGlo FLuc)
CCCn1c(O)c(N=Nc2ccc3ccccc3n2)c2ccccc21	none
COc1ccc2c(c1)nc(SCC(=O)c1cccs1)n2C	RORgamma inh inconclusive
CCc1ccc(NC(=S)N(CCN2CCCCC2)Cc2ccco2)cc1	VP16 counter inconclusive, RORgamma inh inconclusive
CCCc1cc(C(=O)Nc2nccs2)cs1	VP16 counter 7.9µM, RORgamma inh 5µM
O=C1c2ccccc2C(=O)N1CCC1=CCCCC1	none
CC(C)CN(C(=O)COC(=O)c1c(Cl)ccc(Cl)c1Cl)C1CCS(=O)(=O)C1 (stereo unspecified)	none
Cc1ccc(C2NC(=O)NC3=C2CCc2ccccc23)cc1 (stereo unspecified)	none
C/C(=N\NC(=O)c1ccccc1)c1ccccc1Br	VP16 counter 6.31µM, RORgamma inh 3.55µM
c1cc2c3c(cccc3c1)C(N1CCCCCC1)=N2	VP16 counter inconclusive, RORgamma inh 7.9µM
COc1ccc(CNC(=O)C2CCN(C(=O)[C@@H]3Cc4ccccc4CN3)CC2)cc1	none (no result: KinaseGlo FLuc)
O=C(NC1=NCCS1)C12CC3CC(C1)CC(C(=O)NC1=NCCS1)(C3)C2	none
CCOc1ccc(NC(=O)CCC(=O)NNC(=O)c2ccccc2Cl)cc1	none (no result: KinaseGlo FLuc)
COC(=O)Cc1[nH]n(-c2ccccc2)c(=O)c1C=Nc1ccc(C)cc1	none (no result: KinaseGlo FLuc)
COc1cc(C=O)ccc1OCCCOc1ccccc1C(=O)O	VP16 counter 6.3µM, RORgamma inh 1.4µM
COc1cccc2c1CCCC2CCCN1CCN(C2CCCCC2)CC1 (stereo unspecified)	none (no result: KinaseGlo FLuc)
CCOc1ccccc1CN1CCN(Cc2ccc3cccc(OC)c3n2)CC1CCO (stereo unspecified)	none (no result: KinaseGlo FLuc)
Cc1cccc(NC(=O)c2ccc(S(=O)(=O)N(C)C)cc2)n1	RORgamma inh inconclusive
CN1CCN(c2ncc3nc(-c4ccc(Cl)cc4)c(=O)n(C4CC4)c3n2)CC1	none
CCCCCCCCCCCCCCCC[n+]1cccc(C(=O)N(CC)CC)c1	none
CN(C)/C=C(\C#N)S(=O)(=O)c1ccccc1	none
N#CC(c1ccc(Cl)cc1)c1nc2ccccc2nc1C(F)(F)F (stereo unspecified)	VP16 counter 10µM, RORgamma inh inconclusive
Cc1cc(C(=O)N/N=C/C=C/c2ccc(Br)cc2)n[nH]1	none (no result: KinaseGlo FLuc)
COc1ccc2c(c1)C(=O)[C@H](O)[C@@H](c1ccc(OC)c(Br)c1)O2	VP16 counter 12.6µM!, RORgamma inh 7.08µM
COC(=O)c1ccc(NC(=S)NC2CCCCC2C)cc1 (stereo unspecified)	VP16 counter 3.55µM, RORgamma inh 7.94µM
O=C(c1ccc(Cn2c(=S)[nH]c3cc4c(cc3c2=O)OCO4)cc1)N1CCN(c2ccccc2)CC1	VP16 counter 6.3µM, RORgamma inh 3.2µM
CCOC(=O)c1nn(-c2ccccc2F)c(C)c1C(C)=O	none
O=C(N/N=C\c1ccc(Cl)cc1)c1sccc1-n1cccc1	RORgamma inh inconclusive
Cc1ccc(-c2nc3cnccn3c2Nc2ccc3c(c2)OCO3)cc1	none
COC1=C(N)C(=O)c2nc(-c3nc(C(=O)O)c(C)c(-c4ccc(OC)c(OC)c4O)c3N)ccc2C1=O	VP16 counter inconclusive, RORgamma inh 14.1µM
Cn1cc(-c2nnc(-c3ccccc3)o2)c2ccccc21	VP16 counter inconclusive, RORgamma inh 1.4µM
Cc1ccc(OCC(=O)Nc2cc(C(=O)O)cc(C(=O)O)c2)cc1C	none
Cc1cccc(C)c1Nc1oc(-c2ccccc2)nc1-c1ccccc1	none
O=C1OCCC1Sc1nnc(-c2ccccc2Br)n1Cc1ccccc1 (stereo unspecified)	none
Cc1cc(C)cc(NC(=O)C(=O)NCCc2c[nH]c3ccccc23)c1	none
Nc1nc(CN2CCN(c3ccccc3)CC2)nc(Nc2ccc(Cl)cc2)n1	RORgamma inh inconclusive
C/C(=N\NC(N)=O)c1ccc(Cl)s1	none (no result: KinaseGlo FLuc)
CC(C(=O)c1ccccc1)[n+]1cccc(Br)c1 (stereo unspecified)	none (no result: KinaseGlo FLuc)
O=C(Nc1nnc(CSCc2ccc(F)cc2)s1)c1cccc([N+](=O)[O-])c1	VP16 counter 20µM, RORgamma inh 11µM (no result: KinaseGlo FLuc)
COc1ccc(/C=N/NC(=O)c2ccco2)cc1COc1ccc(F)cc1	RORgamma inh inconclusive (no result: KinaseGlo FLuc)
COc1cc2nc(CN(C)Cc3nc4ccccc4c(=O)[nH]3)[nH]c(=O)c2cc1OC	VP16 counter 3.55µM, RORgamma inh 1.58µM
COc1ccc2nc(NC(=O)c3ccc4ncsc4c3)sc2c1	none
C=CCc1cccc(/C=N/NC(=O)c2ccccc2OC)c1O	VP16 counter 1.3µM, RORgamma inh 0.5µM
O=C(CO/N=C/c1ccccc1Cl)N1CCCc2ccccc21	RORgamma inh inconclusive (no result: KinaseGlo FLuc)
CCOc1ccc(-c2cc(CCCC(=O)NCc3ccc(C)cc3)no2)cc1	VP16 counter inconclusive, RORgamma inh 1.26µM
CCOC(=O)c1cnc(-n2nc(C)cc2C)nc1NC(C)c1ccccc1 (stereo unspecified)	VP16 counter 2.24µM, RORgamma inh 1.41µM
COC(=O)c1cc(C#N)c(NCc2ccccc2)nc1C	none
CN(C)C1=NCCN1CCc1cccc(F)c1	none (no result: KinaseGlo FLuc)
CSCCC(/C(O)=C(\C#N)c1nc2ccccc2[nH]1)N1C(=O)c2ccccc2C1=O (stereo unspecified)	VP16 counter 18µM, RORgamma inh 11µM
C/C(CCc1ccccc1)=N\NC(=S)NCCc1ccccc1	VP16 counter 6.3µM, RORgamma inh 5µM (no result: KinaseGlo FLuc)
C=CCc1cccc(C2NC(C(=O)O)CCC2C)c1 (stereo unspecified)	none (no result: KinaseGlo FLuc)
COc1cccc(-n2nc(C#N)c(Cl)cc2=O)c1	VP16 counter 7.08µM, RORgamma inh 3.55µM
Cc1ccc(S(=O)(=O)N/N=C/c2ccc(C#N)cc2)cc1	none (no result: KinaseGlo FLuc)
O=C(NCC(c1cccnc1)N1CCN(c2ccccc2)CC1)OCc1ccccc1 (stereo unspecified)	none
O=C(NCCc1ccccc1)c1cc(-c2ccc3c(c2)OCO3)on1	none
Cc1cc(C(=O)NN=C(Cc2ccccc2)Cc2ccccc2)c(C)o1	VP16 counter inconclusive, RORgamma inh inconclusive
CCCCCC(O)CCc1n[nH]c(=S)n1-c1ccccc1 (stereo unspecified)	RORgamma inh 6.3µM
C/C(=N\NC(=O)c1cc2ccccc2cc1O)c1cccs1	VP16 counter inconclusive (no result: KinaseGlo FLuc)
CC#CCN1c2ccccc2[C@]23C[C@@H](C(=O)OC)N(S(=O)(=O)c4ccc(C)cc4)C2=NC(C(=O)OC)=C(C(=O)OC)[C@H]13	none (no result: VP16 counter, RORgamma inh)
Cc1ccc(NC(=O)c2c(C(F)(F)F)nn(C)c2SCc2ccc(Cl)cc2)cc1C	RORgamma inh 0.45µM
C/C=C1\COC(C(=O)NCc2cccc(OC)c2OC)(C(F)(F)F)C=C1C=C1CCCCC1 (stereo unspecified)	RORgamma inh inconclusive (no result: KinaseGlo FLuc)
CCCCCCCCCCCC(=O)[O][Sn]([CH2]CCC)([CH2]CCC)[O]C(=O)CCCCCCCCCCC	none (no result: KinaseGlo FLuc)
CCOc1cc(/C=C(/NC(C)=O)C(=O)O)cc(Cl)c1OCc1ccc(Br)cc1	none (no result: KinaseGlo FLuc)
